± gives the standard deviation.

The experiment relates to Streptococcus suis P1/7. The experiment can be described thus: percent growth relative to DMSO control; higher = less growth inhibition. The following applies: 10 µM; incubation time 18 h. As to the method: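 CLSI broth microdilution: 5x10^4 CFU of Streptococcus suis (strain P1/7 or HE06) incubated with 10 µM Pathogen Box compound in cation-adjusted Mueller Hinton broth, 37 °C, 5% CO2, 18 h. Growth read as OD600 and expressed as percent of the DMSO-treated control (100%); mean ± SD of three independent experiments.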
As to `CC1(C)OB(O)c2ccc(C3=NOC(c4cc(Cl)c(F)c(Cl)c4)(C(F)(F)F)C3)cc21` (centres undefined), the percent growth worked out at 0.819 ± 0.82%.
The result for `O=C1O[C@@H](CO)CN1c1cc(F)c(C2=CCN(Cc3ccccc3)CC2)c(F)c1` reads 13.5 ± 23%; that for `Nc1c2c(nc3sc4c(c13)CCCC4)CCCC2`, 97.3 ± 30%; that for `CCc1nn(C)c(C(=O)NCc2ccc(Oc3ccc(C)cc3)cc2)c1Cl`, 91.4 ± 28%.
The result for `Cc1cccc(C(=O)Nc2ccnc(N(C)C3CCN(CC(C)C)CC3)c2)c1` reads 67.9 ± 22%; that for `CO[C@@H]1CN(c2ccc(C#CC3(O)CN4CCC3CC4)c(Cc3ccccc3)n2)C[C@H]1O` (some centres undefined), 124 ± 50%.
On to `Cc1nn(Cc2ccccc2)c(Cl)c1C(=O)NC1CCCCCC1`, for which the percent growth is 93.1 ± 26%.
The figure for `CC1COC(Cn2cncn2)(c2ccc(Oc3ccc(Cl)cc3)cc2Cl)O1` (centres undefined) is 82.9 ± 29%; for `CO/N=C(\C(=O)OC)c1ccccc1CO/N=C(\C)c1cccc(C(F)(F)F)c1` it is 82 ± 16%; for `CO/C=C(/C(=O)OC)c1ccccc1Oc1cc(Oc2ccccc2C#N)ncn1` it is 80.8 ± 20%.
The result for `Cc1nn(C)c(C)c1NS(=O)(=O)c1c(Cl)cc(-c2ccnc(N3CCNCC3)c2)cc1Cl` reads 76.6 ± 7.2%; that for `Cc1cc(C2=NOC(c3cc(Cl)c(F)c(Cl)c3)(C(F)(F)F)C2)ccc1C(=O)NCc1ccc2c(c1)C(C)(C)OB2O` (centres undefined), 61.5 ± 40%.
The result for `O=C1O[C@@H](COc2ccon2)CN1c1cc(F)c(C2=CCN(Cc3ccccc3)CC2)c(F)c1` reads -0.108 ± 0.19%; that for `CC(C)(C)C(O)C(Oc1ccc(-c2ccccc2)cc1)n1cncn1` (centres undefined), 86.6 ± 29%.
